Records with an inconclusive call do not appear. A call without a number means that no potency is given here. A number with no mark means an inactive call. Activity calls are given as the source filed them. Calls follow the shape of the dose curve; as a rule, active = well fitted cell-killing curve with a large enough effect; inconclusive = small, poorly fitted or top-dose-only effect, or effect the other way; inactive = no such curve, though single readings can be large or run the other way.
What was measured:
[1] = Viability qHTS for spleen associated tyrosine kinase inhibitor (SYKi) naive MV4-11 cells (AID 1963823); also: nearly all actives have a fitted effect of over 40% in size
Method in brief: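 Read-out: CellTiter-Glo luminescence. Exposure: 72 hr, 37 C, 5% CO2, 95% humidity. Cells: MV4-11 without SYK inhibitor history, 500/well, qHTS format.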

[2] = Viability qHTS for spleen associated tyrosine kinase inhibitor (SYKi) drug resistant MV4-11 cells (AID 1963824); also: nearly all actives have a fitted effect of over 35% in size
Method in brief: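 SYK inhibitor-resistant MV4-11 AML cells, 500 per well, added to predispensed compounds and incubated 72 hr at 37 C, 5% CO2. Viability measured by CellTiter-Glo luminescence after 10 min at room temperature.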
Potency is read from the fitted curve at half-maximal effect.

Question: What does the source list for `CC(=O)N1CCN([C@H]2CCN(C(=O)N(C)[C@H](C)c3cc(C(F)(F)F)cc(C(F)(F)F)c3)[C@@H](c3ccc(F)cc3C)C2)CC1`?
Answer: Potency [1]: 14.6 µM (active); Potency [2]: 8.2 µM (active)

Question: What does the source list for `C[C@@H]1O[C@@H](O[C@@H]2[C@@H](O)[C@H](O[C@@H]3[C@@H](O)[C@@H](O)[C@H](O[C@H]4[C@H](OC(=O)[C@]56CCC(C)(C)C[C@H]5C5=CCC7[C@@]8(C)C[C@H](O)[C@H](O[C@@H]9O[C@H](C(=O)O)[C@@H](O)[C@H](O)[C@H]9O)[C@@](C)(CO)C8[C@H](O)C[C@@]7(C)[C@]5(C)CC6)OC[C@H](O)[C@@H]4O)O[C@H]3C)OC[C@H]2O)[C@H](O)[C@H](O)[C@H]1O` (some centres undefined)?
Answer: viability (% of control) [1]: 78.4% [at 9.25 µM]; viability, % of control [2]: 89.9% [at 9.25 µM]

Question: What does the source list for `C=C1CC[C@H](O)CC1=C/C=C1\CCC[C@]2(C)[C@@H]([C@H](C)/C=C/[C@H](C)C(C)C)CC[C@@H]12`?
Answer: Potency [1]: 8.2 µM (active); Potency [2]: 9.2 µM (active)

Question: With `CC1=CC2=C(C)C(=O)[C@](C)(O)[C@H](O)C2=CO1` as the compound, how does the Potency [1] read?
Answer: inactive

Question: What about the Potency [2] of the same compound?
Answer: inactive

Question: Which Potency [1] does the source give for `C=C1CCC2C(C)(C(=O)O)CCCC2(C)C1CC/C(=C\CO)CO` (centres undefined) here?
Answer: inactive

Question: What about the Potency [2] of the same compound?
Answer: inactive

Question: For `C=C(C)C1CCC(C)C12CC(O)C1(C)OC1C2OC(=O)C(N)CCC(=O)O` (centres undefined), which Potency [1] is on record?
Answer: inactive

Question: What about the Potency [2] of the same compound?
Answer: inactive

Question: What does the source list for `C=C1C(=O)O[C@@H]2/C=C(\CO)CC/C=C(\CO)[C@H](OC(C)=O)C(OC(=O)C(C)CC)C12` (some centres undefined)?
Answer: Potency [1]: 5.02 µM (active); Potency [2]: 2.24 µM (active)

Question: Which results are given for `Cc1[nH]c2ccccc2c1C1=C(NCCc2ccc(F)cc2)C(=O)N(C)C1=O`?
Answer: Potency [1]: 16.4 µM (active); Potency [2]: 11.6 µM (active)

Question: Which results are given for `CCCC(NC(=O)/C(C#N)=C/c1cccc(Br)n1)c1ccccc1` (centres undefined)?
Answer: Potency [1]: 13 µM (active); Potency [2]: 9.2 µM (active)

Question: Which results are given for `CC1CCC2(NC1)OC1C(=O)C3C4CCC5CC(O[C@@H]6O[C@H](CO)[C@@H](O)[C@H](O)[C@H]6O[C@@H]6O[C@@H](C)[C@H](O)[C@@H](O)[C@H]6O)CCC5(C)C4CCC3(C)C1C2C` (some centres undefined)?
Answer: Potency [1]: inactive; Potency [2]: inactive

Question: What does the source list for `C=C1CC[C@]2(C(=O)O[C@@H]3O[C@H](CO)[C@@H](O)[C@H](O)[C@H]3O)CC[C@]3(C)C(=CCC4[C@@]5(C)C[C@H](O)[C@@H](O[C@@H]6O[C@H](C(=O)O)[C@@H](O)[C@H](O)[C@H]6O)[C@](C)(C=O)C5CC[C@]43C)C2C1` (some centres undefined)?
Answer: viability (% of control) [1]: 68.2% [at 9.25 µM]; viability, % of control [2]: 87.9% [at 9.25 µM]

Question: What does the source list for `C/C=C1\[C@H](O[C@@H]2O[C@H](CO)[C@@H](O)[C@H](O)[C@H]2O)OC=C(C(=O)OC)[C@H]1CC(=O)O`?
Answer: Potency [1]: inactive; Potency [2]: inactive

Question: For `O=C(OCC1OC(Oc2ccc(O)cc2COC(=O)C2(O)C(O)CCC(=O)C2OC(=O)C2C=CCC2)C(OC(=O)C2C=CCC2)C(O)C1O)C1C=CCC1` (centres undefined), which Potency [1] is on record?
Answer: inactive

Question: And the Potency [2]?
Answer: inactive

Question: What does the source list for `O=c1ccc2ccc(OCCCCN3CCN(c4cccc5sccc45)CC3)cc2[nH]1`?
Answer: Potency [1]: 10.3 µM (active); Potency [2]: 7.31 µM (active)

Question: What does the source list for `C[C@@H]1O[C@@H](OC[C@H]2O[C@@H](OCCc3ccccc3)[C@H](O)[C@@H](O)[C@@H]2O)[C@H](O)[C@H](O)[C@H]1O`?
Answer: Potency [1]: inactive; Potency [2]: inactive

Question: With `O=S(c1cc(Cl)cc(Cl)c1O)c1cc(Cl)cc(Cl)c1O` as the compound, how does the Potency [1] read?
Answer: inactive

Question: What about the Potency [2] of the same compound?
Answer: inactive

Question: Which Potency [1] does the source give for `c1cc(NCCc2c[nH]c3ccccc23)cc(Nc2ccncc2)c1` here?
Answer: 0.58 µM (active)

Question: And the Potency [2]?
Answer: 0.651 µM (active)

Question: What does the source list for `OC[C@H]1O[C@@H](O[C@H]2[C@H](O)[C@@H](CO)O[C@@H](OCc3ccccc3)[C@@H]2O[C@@H]2OC[C@](O)(CO)[C@H]2O)[C@H](O)[C@@H](O)[C@@H]1O`?
Answer: Potency [1]: inactive; Potency [2]: inactive

Question: With `CC(=O)OC[C@]12[C@H](OC(C)=O)C(=O)[C@@H]3[C@@H](OC(C)=O)[C@@]14O[C@@]3(C)COC(=O)c1cccnc1[C@@H](C)[C@H](C)C(=O)O[C@@H]([C@H](O)[C@@H]2OC(C)=O)[C@]4(C)O` as the compound, how does the Potency [1] read?
Answer: inactive

Question: What about the Potency [2] of the same compound?
Answer: inactive

Question: For `CC(C)[C@@H](C)/C=C/[C@@H](C)[C@H]1CC[C@H]2C3=CC=C4C[C@@H](O)CC[C@]4(C)C3=CC[C@]12C`, which Potency [1] is on record?
Answer: 16.4 µM (active)

Question: What about the Potency [2] of the same compound?
Answer: 11.6 µM (active)

Question: Which results are given for `CC1(C)C2CC[C@]3(C)C(C(=O)C=C4[C@H]5C[C@@](C)(C(=O)O)CC[C@]5(C)CC[C@]43C)[C@@]2(C)CC[C@@H]1O` (some centres undefined)?
Answer: Potency [1]: inactive; Potency [2]: inactive

Question: Which Potency [1] does the source give for `C[C@@H]1C[C@H]2[C@@H]3CCC4=CC(=O)C=C[C@]4(C)[C@@]3(F)[C@@H](O)C[C@]2(C)[C@@]1(O)C(=O)COP(=O)(O)O` here?
Answer: inactive

Question: And the Potency [2]?
Answer: inactive
